The text below walks through data of the supplement of paper PMC7411054.

Test in all cases: lowest phenotypically active concentration; higher = less potent
Details in all cases: treatment time: 24 h

One assay has as its system HepG2-ACTB-RAB5A. The method in brief: (§1)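 The reporter lines, fifteen in total and built by gene editing in A549, HepG2 and WPMY1 cells, used BFP for segmentation alongside GFP and RFP/FusionRed markers. Each was treated at 0.3, 1, 3 or 9 µM for 24 h in four wells and then imaged live, with live-cell features normalised to solvent control wells. Deviation meant ≥3 of 4 wells beyond the 95th percentile of control Euclidean distances; reproducibility meant a median replicate Pearson correlation above the 95th percentile of non-replicates. Only conditions meeting both were scored as phenotypically active.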

Another assay concerns HepG2-CANX-COX4. In short, it runs like this:
as §1

For another assay, the system named is HepG2-GM130-SQSTM1. The method in brief:
as §1

The subject of another assay is HepG2-TP53BP1-CLTA. In short, it runs like this:
as §1

The test system of the next assay is HepG2-TUBA1B-RELA. In short, it runs like this:
as §1

In a further assay the test system is WPMY1-ACTB-RAB5A. In short, it runs like this:
as §1

A further assay relates to WPMY1-CANX-COX4. In short, it runs like this:
as §1

The next assay deals with WPMY1-GM130-SQSTM1. In short, it runs like this: as §1
In another assay the test system is WPMY1-TP53BP1-CLTA. The method in brief: as §1
The next assay deals with WPMY1-TUBA1B-RELA. In short, it runs like this: as §1

The structures appear in SMILES notation. Bounds are passed on as bounds.

On to `C[C@@H](Oc1cc(-n2cnc3ccc(CN4CCN(C)CC4)cc32)sc1C(N)=O)c1ccccc1C(F)(F)F`, for which the “lowest phenotypically active concentration” value in the assay on HepG2-ACTB-RAB5A, in the assay on HepG2-CANX-COX4, with HepG2-GM130-SQSTM1, in the assay on HepG2-TP53BP1-CLTA, with HepG2-TUBA1B-RELA and in the assay on WPMY1-ACTB-RAB5A was at most 0.3 µM in each case. Besides, the “lowest phenotypically active concentration” value in the assay on WPMY1-CANX-COX4 is 3 µM; with WPMY1-GM130-SQSTM1, at most 0.3 µM; in the assay on WPMY1-TP53BP1-CLTA, at most 0.3 µM; in the assay on WPMY1-TUBA1B-RELA, at most 0.3 µM.
